Data as given in PubChem BioAssay (EPA / NIEHS).
The source holds several records for some structures; these can differ, active in one and inactive in another. Activity calls are given as the source filed them. How the source made its calls: active means hit-call score of the fitted dose curve at least 0.9, where 1 is the maximum; inactive means score below 0.9.

How the values were obtained:
[1] = ATG_GLI_CIS: Attagene CIS-FACTORIAL HepG2 Assay for human Zinc Finger Protein GLI1 (AID 2282945); conditions: HepG2, Attagene cis-factorial reporter mRNA, GLI element; actives raise or lower the signal
How it was run: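 HepG2 cells transiently transfected with cis-promoter multiplexed reporter units report endogenous transcription factor activity. After 24 h chemical exposure, reporter mRNA was quantified by RT-PCR, 6-FAM labelling, HpaI digestion and capillary electrophoresis, with bidirectional fitting against DMSO.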

[2] = biological target: Bile acid receptor (Homo sapiens) (UniProt Q96RI1); assay: ATG_IR1_CIS: Attagene CIS-FACTORIAL HepG2 Assay for human Nuclear Receptor Subfamily 1 Group H Member 4 (NR1H4), IR1 submotif (AID 2282946); conditions: IR1 reporter transcription, actives raise or lower the signal
How it was run: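 Transient MRTU transfection, HepG2; 24 h dosing; RNA → RT-PCR → 6-FAM primer extension → HpaI digest → capillary electrophoresis fluorescence. Gain/loss of signal fitted relative to DMSO.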

[3] = ATG_GRE_CIS: Attagene CIS-FACTORIAL HepG2 Assay for human Glucocorticoid Response Elements (GRE) (AID 2282947); conditions: HepG2 GRE cis-reporter, Attagene multiplex mRNA; actives raise or lower the signal
How it was run: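 HepG2 cells transiently transfected with multiple cis-promoter reporter units measure endogenous TF activity; 24 h compound exposure. Reporter mRNA quantified by RT-PCR, FAM labelling, HpaI digestion and capillary electrophoresis; bidirectional fit vs DMSO baseline.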

[4] = ATG_ISRE_CIS: Attagene CIS-FACTORIAL HepG2 Assay for human Interferon Regulatory Factor 1 (IRF1) binding to an Interferon-Stimulated Response Element (ISRE) (AID 2282948); conditions: HepG2 ISRE cis-reporter (Attagene), mRNA transcription readout; actives raise or lower the signal
How it was run: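 HepG2 cells transiently transfected with multiplexed cis-promoter reporter units; after 24 h compound exposure, reporter mRNA quantified by RT-PCR, FAM labelling, HpaI digestion and capillary electrophoresis. Bidirectional fit versus DMSO baseline.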

[5] = ATG_M_32_CIS: Attagene CIS-FACTORIAL HepG2 Assay for M32 Transcription Factor (Internal Marker) (AID 2282949); conditions: HepG2 Attagene cis-factorial M32 reporter, mRNA; actives raise or lower the signal;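 further: background control marker of the multiplexed CIS panel rather than a real target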
How it was run: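 Internal background marker read-out: RT-PCR/capillary electrophoresis fluorescence of reporter transcripts from transiently transfected HepG2 cells after 24 h chemical exposure. Activity fitted bidirectionally relative to DMSO negative control.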

[6] = ATG_M_06_CIS: Attagene CIS-FACTORIAL HepG2 Assay for M06 Transcription Factor (Internal Marker) (AID 2282950); conditions: HepG2 Attagene CIS-FACTORIAL M06 internal marker reporter; actives raise or lower the signal
How it was run: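 One of many multiplexed endpoints: HepG2 reporter mRNA after 24 h dosing, detected by RT-PCR and capillary electrophoresis fluorescence; gain or loss of signal analysed against DMSO.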

[7] = biological target: Hypoxia-inducible factor 1-alpha (Homo sapiens) (UniProt Q16665); assay: ATG_HIF1a_CIS: Attagene CIS-FACTORIAL HepG2 Assay for human Hypoxia Inducible Factor 1 (HIF1A) (AID 2282951); conditions: HepG2 Attagene cis-factorial HIF1a reporter transcription; actives raise or lower the signal
How it was run: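 Activity is fitted in both directions relative to DMSO. Reporter transcripts are read by RT-PCR, fluorescent primer extension and capillary electrophoresis after 24 h chemical treatment. The cells are HepG2 carrying transiently transfected cis-element-driven reporter units responding to endogenous factors.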

[8] = biological target: Hepatocyte nuclear factor 6 (Homo sapiens) (UniProt Q9UBC0); assay: ATG_HNF6_CIS: Attagene CIS-FACTORIAL HepG2 Assay for human Hepatocyte Nuclear Factor 6 (HNF6) (AID 2282952); conditions: HepG2 Attagene cis-factorial HNF6 reporter transcription; actives raise or lower the signal
How it was run: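 HepG2 cells transiently transfected with cis-element-driven multiple reporter transcription units, dosed 24 h; reporter mRNA quantified by RT-PCR, FAM primer extension, HpaI digestion and capillary electrophoresis; bidirectional fit versus DMSO baseline.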

[9] = ATG_PBREM_CIS: Attagene CIS-FACTORIAL HepG2 Assay for human Phenobarbital-responsive Enhancer Module (PBREM) (AID 2282955); conditions: HepG2 PBREM cis-reporter, Attagene multiplexed transcription; actives raise or lower the signal
How it was run: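 Endogenous transcription factor activity was read from reporter transcripts in transiently transfected human HepG2 liver cells after 24 h dosing. RT-PCR products were fluorescently labelled, HpaI-cut and sized by capillary electrophoresis; activity fitted bidirectionally against DMSO baseline.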

[10] = biological target: Paired box protein Pax-6 (Homo sapiens) (UniProt P26367); assay: ATG_Pax6_CIS: Attagene CIS-FACTORIAL HepG2 Assay for human Paired Box 6 (PAX6) (AID 2282956); conditions: HepG2 CIS-FACTORIAL PAX6 reporter transcription, RNA readout; actives raise or lower the signal
How it was run: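 HepG2 cells transiently transfected with multiplexed cis-promoter reporter units (endogenous TF activity) were dosed for 24 h. Reporter mRNA was quantified by RT-PCR, 6-FAM labeling, HpaI digestion and capillary electrophoresis; bidirectional fitting versus DMSO baseline.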

[11] = ATG_PXRE_CIS: Attagene CIS-FACTORIAL HepG2 Assay for human Pregnane X Receptor Element (PXRE) (AID 2282957); conditions: HepG2 Attagene CIS-FACTORIAL PXRE reporter, mRNA; actives raise or lower the signal
How it was run: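 HepG2 cells transiently transfected with cis-regulated multiple reporter transcription units; endogenous factor activity measured as reporter mRNA 24 h after dosing. RT-PCR, fluorescent primer extension, HpaI digestion, capillary electrophoresis; bidirectional fit versus DMSO baseline.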

[12] = ATG_PPRE_CIS: Attagene CIS-FACTORIAL HepG2 Assay for human Peroxisome Proliferator-activated Response Element (PPRE) (AID 2282958); conditions: HepG2 PPRE cis-element reporter, Attagene transcription factor profiling; actives raise or lower the signal
How it was run: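 Endogenous PPRE-driven transcription is measured in HepG2 cells carrying transfected multi-reporter constructs. Reporter transcripts are quantified by RT-PCR, HpaI digestion and capillary electrophoresis 24 h after dosing. DMSO baseline, bidirectional fit.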

[13] = ATG_RORE_CIS: Attagene CIS-FACTORIAL HepG2 Assay for human RAR-related Orphan Receptor Element (RORE) (AID 2282959); conditions: HepG2 Attagene cis-factorial RORE reporter, mRNA; actives raise or lower the signal
How it was run: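 RORE reporter transcripts reflecting endogenous factor activity were read after 24 h compound exposure of transfected HepG2 cells, using reverse transcription, PCR, fluorescent labelling and capillary electrophoresis sizing. Gain or loss fitted against DMSO.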

[14] = ATG_Sox_CIS: Attagene CIS-FACTORIAL HepG2 Assay for human SRY-box transcription factor (SOX) (AID 2282960); conditions: HepG2 Attagene cis-factorial SOX reporter, mRNA; actives raise or lower the signal
How it was run: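 Reporter transcripts, measured by RT-PCR and capillary electrophoresis of labelled fragments, report endogenous SOX transcription factor activity. Transiently transfected human HepG2 cells receive chemical for 24 h; changes in either direction are fitted relative to DMSO.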

[15] = biological target: Transcription factor Sp1 (Homo sapiens) (UniProt P08047); assay: ATG_Sp1_CIS: Attagene CIS-FACTORIAL HepG2 Assay for human Specificity Protein 1 (Sp1) (AID 2282961); conditions: HepG2 Sp1 cis-reporter transcription, actives raise or lower the signal
How it was run: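 Read-out is reporter transcript level, measured by RT-PCR and fluorescent capillary electrophoresis after 24 h chemical treatment. System: transiently transfected HepG2 cells reporting endogenous transcription factor activity; gain or loss fitted against DMSO baseline.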

[16] = ATG_SREBP_CIS: Attagene CIS-FACTORIAL HepG2 Assay for human Sterol Regulatory Element Binding (SREBP) (AID 2282962); conditions: HepG2 Attagene cis-factorial SREBP reporter, mRNA; actives raise or lower the signal
How it was run: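 HepG2 cells transiently transfected with multiplexed cis-element reporter units report endogenous transcription factor activity. After 24 h of chemical exposure, reporter mRNA was quantified by RT-PCR, 6-FAM labelling, HpaI digestion and capillary electrophoresis; bidirectional fits used DMSO as baseline.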

[17] = biological target: Signal transducer and activator of transcription 3 (Homo sapiens) (UniProt P40763); assay: ATG_STAT3_CIS: Attagene CIS-FACTORIAL HepG2 Assay for human Signal Transducer and Activator of Transcription 3 (STAT3) (AID 2282963); conditions: HepG2, Attagene cis-factorial STAT3 reporter transcription; actives raise or lower the signal
How it was run: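 HepG2 cells transiently transfected with cis-element-driven multiple reporter transcription units; after 24 h chemical exposure, reporter mRNA measured by RT-PCR, 6-FAM primer-extension labelling, HpaI digestion and capillary electrophoresis. Bidirectional fitting versus DMSO baseline.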

[18] = ATG_TA_CIS: Attagene CIS-FACTORIAL HepG2 Assay for human TA Basal Promoter (AID 2282964); conditions: HepG2 Attagene CIS-factorial TA basal promoter reporter; actives raise or lower the signal
How it was run: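 Transient MRTU transfection of HepG2 preceded 24 h compound exposure. Reporter mRNA levels were then read by RT-PCR with capillary electrophoresis, and this background-control endpoint was fitted bidirectionally to DMSO.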

[19] = ATG_MRE_CIS: Attagene CIS-FACTORIAL HepG2 Assay for human Metal Responsive Element (MRE) (AID 2282954); conditions: HepG2 MRE cis-reporter transcription, Attagene multiplex; actives raise or lower the signal
How it was run: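 HepG2 cells transiently transfected with multiple cis-element reporter units measure endogenous MTF1-driven transcription. After 24 h compound exposure, reporter mRNA is quantified by RT-PCR with 6-FAM labelling, HpaI digestion and capillary electrophoresis; bidirectional fits versus DMSO.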

[20] = biological target: Heat shock factor protein 1 (Homo sapiens) (UniProt Q00613); assay: ATG_HSE_CIS: Attagene CIS-FACTORIAL HepG2 Assay for human Heat Shock Transcription Factor 1 (HSE) (AID 2282953); conditions: HepG2 HSE cis-reporter, Attagene RNA transcription; actives raise or lower the signal
How it was run: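 Using HepG2 with transfected cis-driven reporter constructs, compound effects on endogenous factor activity are scored as reporter mRNA change at 24 h. Detection: RT-PCR, HpaI digestion, capillary electrophoresis; bidirectional fitting to DMSO.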

Measured: AC50

Sequence of Paired box protein Pax-6 (Homo sapiens) (P26367 whole entry, looked up): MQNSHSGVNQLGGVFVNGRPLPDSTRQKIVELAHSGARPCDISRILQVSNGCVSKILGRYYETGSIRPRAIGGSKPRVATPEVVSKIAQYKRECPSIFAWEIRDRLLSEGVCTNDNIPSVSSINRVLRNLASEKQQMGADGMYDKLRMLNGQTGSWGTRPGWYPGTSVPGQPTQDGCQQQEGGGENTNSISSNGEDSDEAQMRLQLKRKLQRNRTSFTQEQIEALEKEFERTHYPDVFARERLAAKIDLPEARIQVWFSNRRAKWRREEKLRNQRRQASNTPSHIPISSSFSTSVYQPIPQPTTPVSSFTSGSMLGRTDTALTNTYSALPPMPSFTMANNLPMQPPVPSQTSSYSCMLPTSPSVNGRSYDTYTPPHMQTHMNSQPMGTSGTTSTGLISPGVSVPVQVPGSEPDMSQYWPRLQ
Sequence of Hepatocyte nuclear factor 6 (Homo sapiens) (Q9UBC0 whole entry, looked up): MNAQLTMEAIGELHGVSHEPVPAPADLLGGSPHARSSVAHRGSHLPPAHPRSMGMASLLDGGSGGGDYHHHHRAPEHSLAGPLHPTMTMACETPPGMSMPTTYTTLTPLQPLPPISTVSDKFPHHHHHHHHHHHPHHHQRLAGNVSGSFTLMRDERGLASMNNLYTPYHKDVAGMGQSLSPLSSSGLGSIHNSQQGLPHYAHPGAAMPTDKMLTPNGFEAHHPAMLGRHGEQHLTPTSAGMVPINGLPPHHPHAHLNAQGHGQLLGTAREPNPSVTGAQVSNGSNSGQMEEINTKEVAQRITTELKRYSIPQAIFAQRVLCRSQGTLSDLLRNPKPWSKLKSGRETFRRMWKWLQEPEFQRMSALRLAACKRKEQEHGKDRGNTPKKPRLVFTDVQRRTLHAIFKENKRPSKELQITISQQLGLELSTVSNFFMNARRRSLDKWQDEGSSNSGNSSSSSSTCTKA
Sequence of Heat shock factor protein 1 (Homo sapiens) (Q00613 whole entry, looked up): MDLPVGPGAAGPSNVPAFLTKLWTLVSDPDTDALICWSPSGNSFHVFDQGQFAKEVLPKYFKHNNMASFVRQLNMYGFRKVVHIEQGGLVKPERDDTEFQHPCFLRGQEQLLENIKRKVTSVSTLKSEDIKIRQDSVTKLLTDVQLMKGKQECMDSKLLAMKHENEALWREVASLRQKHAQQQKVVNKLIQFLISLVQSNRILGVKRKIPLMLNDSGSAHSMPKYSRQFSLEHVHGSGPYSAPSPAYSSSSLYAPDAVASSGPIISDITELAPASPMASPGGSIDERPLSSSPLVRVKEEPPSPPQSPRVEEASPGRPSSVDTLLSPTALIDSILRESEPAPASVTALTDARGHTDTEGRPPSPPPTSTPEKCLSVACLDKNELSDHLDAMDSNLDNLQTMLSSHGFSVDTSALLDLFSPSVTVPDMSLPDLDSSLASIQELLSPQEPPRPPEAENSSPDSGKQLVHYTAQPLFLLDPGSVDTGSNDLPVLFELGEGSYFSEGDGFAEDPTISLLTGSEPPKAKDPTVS
Sequence of Bile acid receptor (Homo sapiens) (Q96RI1 whole entry, looked up): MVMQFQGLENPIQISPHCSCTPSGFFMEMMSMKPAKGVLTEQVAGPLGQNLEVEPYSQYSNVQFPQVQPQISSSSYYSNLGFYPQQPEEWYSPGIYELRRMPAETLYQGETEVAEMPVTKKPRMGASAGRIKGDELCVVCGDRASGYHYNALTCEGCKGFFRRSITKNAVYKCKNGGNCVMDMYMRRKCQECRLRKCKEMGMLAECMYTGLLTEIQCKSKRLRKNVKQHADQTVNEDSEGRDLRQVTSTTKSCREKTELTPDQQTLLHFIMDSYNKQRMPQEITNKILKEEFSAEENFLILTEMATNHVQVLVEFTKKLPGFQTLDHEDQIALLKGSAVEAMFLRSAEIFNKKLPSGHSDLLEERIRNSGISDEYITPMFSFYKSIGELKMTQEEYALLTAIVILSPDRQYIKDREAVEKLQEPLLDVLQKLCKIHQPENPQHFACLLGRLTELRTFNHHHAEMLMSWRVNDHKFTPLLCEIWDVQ
Sequence of Hypoxia-inducible factor 1-alpha (Homo sapiens) (Q16665 whole entry, looked up): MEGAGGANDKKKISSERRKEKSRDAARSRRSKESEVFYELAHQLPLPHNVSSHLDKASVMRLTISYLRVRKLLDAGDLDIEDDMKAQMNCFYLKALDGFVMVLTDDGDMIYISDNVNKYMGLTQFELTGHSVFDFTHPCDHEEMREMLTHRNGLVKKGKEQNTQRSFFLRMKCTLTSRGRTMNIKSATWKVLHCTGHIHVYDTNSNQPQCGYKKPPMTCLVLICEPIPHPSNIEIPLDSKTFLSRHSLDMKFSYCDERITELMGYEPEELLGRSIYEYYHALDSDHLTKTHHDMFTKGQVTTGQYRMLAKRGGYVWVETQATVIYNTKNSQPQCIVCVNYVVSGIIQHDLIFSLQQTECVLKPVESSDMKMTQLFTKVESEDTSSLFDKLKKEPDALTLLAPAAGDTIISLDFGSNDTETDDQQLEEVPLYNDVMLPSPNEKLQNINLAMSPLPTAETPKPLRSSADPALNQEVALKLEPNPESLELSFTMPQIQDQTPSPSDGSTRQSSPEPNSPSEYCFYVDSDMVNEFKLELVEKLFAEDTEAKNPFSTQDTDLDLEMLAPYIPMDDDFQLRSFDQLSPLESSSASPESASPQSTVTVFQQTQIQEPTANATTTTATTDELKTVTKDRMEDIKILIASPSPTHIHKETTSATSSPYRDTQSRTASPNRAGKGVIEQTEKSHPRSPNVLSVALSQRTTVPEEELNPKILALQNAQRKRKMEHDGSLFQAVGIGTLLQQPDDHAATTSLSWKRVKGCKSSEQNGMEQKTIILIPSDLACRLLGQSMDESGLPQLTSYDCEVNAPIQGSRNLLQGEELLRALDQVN
Sequence of Transcription factor Sp1 (Homo sapiens) (P08047 whole entry, looked up): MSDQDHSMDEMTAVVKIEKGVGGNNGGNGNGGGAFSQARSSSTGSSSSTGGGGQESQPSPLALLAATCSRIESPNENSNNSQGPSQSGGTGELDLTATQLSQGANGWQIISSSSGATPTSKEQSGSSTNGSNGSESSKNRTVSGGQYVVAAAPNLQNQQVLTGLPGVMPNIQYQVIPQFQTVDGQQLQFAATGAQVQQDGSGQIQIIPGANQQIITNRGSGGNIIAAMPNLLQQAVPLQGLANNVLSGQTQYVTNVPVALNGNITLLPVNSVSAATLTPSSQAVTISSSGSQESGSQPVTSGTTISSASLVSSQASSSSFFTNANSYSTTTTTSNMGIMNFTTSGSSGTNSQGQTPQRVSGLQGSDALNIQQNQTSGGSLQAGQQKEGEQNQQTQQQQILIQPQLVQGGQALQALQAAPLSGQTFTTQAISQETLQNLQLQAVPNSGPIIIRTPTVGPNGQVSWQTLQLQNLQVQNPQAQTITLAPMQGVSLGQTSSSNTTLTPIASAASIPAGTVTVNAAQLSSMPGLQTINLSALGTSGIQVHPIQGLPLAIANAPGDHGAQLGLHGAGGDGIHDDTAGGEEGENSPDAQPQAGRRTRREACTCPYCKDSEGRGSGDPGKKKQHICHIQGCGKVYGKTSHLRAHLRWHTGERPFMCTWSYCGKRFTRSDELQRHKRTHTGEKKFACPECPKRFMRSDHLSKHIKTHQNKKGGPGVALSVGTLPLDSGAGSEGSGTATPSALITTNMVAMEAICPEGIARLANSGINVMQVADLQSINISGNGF
Sequence of Signal transducer and activator of transcription 3 (Homo sapiens) (P40763 whole entry, looked up): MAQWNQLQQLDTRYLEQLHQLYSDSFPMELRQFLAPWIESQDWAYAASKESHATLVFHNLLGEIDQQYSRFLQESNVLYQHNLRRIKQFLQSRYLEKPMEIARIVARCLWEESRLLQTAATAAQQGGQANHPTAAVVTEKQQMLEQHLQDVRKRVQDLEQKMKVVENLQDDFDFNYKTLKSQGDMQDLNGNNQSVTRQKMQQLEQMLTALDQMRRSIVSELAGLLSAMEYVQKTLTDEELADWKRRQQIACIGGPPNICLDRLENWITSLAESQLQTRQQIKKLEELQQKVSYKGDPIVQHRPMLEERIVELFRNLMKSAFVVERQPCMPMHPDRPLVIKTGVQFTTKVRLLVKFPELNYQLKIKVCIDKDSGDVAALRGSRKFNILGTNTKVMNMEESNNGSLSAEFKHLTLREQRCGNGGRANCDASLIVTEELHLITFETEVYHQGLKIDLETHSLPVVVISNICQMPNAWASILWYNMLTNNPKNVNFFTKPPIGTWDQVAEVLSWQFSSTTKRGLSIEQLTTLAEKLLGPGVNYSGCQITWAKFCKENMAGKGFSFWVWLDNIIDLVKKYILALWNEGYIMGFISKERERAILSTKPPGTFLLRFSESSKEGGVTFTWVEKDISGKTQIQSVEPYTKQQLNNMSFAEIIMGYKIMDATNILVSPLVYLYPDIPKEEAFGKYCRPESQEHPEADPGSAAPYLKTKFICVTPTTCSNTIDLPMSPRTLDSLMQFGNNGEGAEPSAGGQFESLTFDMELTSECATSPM

Cc1cccc(N(C)C)c1
not listed: [19] | [20]
inactive: all other assays above

O=C(O)C(F)(F)C(F)(F)C(F)F
not listed: [13] | [20]
inactive: all other assays above

O[Si](c1ccccc1)(c1ccccc1)c1ccccc1
active: [1] 134 µM | [2] 10.2 µM | [19] 33.3 µM | [11] 0.897 µM | [16] 69.1 µM
not listed: [13] | [20]
inactive: all other assays above

CCN(CC)c1ccc2c(C)cc(=O)oc2c1
active: [10] 65.9 µM | [11] 2.92 µM | [12] 50.2 µM
not listed: [19]
inactive: all other assays above

FC(F)(F)C(F)(F)C(F)(F)C(F)(F)C(F)(F)C(F)(F)CC1CO1 (centres undefined)
not listed: [13] | [19] | [20]
inactive: all other assays above

OC[C@@H](O)[C@@H](O)[C@H](O)[C@@H](O)CO
inactive: [1] | [4] | [5] | [6] | [7] | [8] | [20] | [19] | [10] | [11] | [14] | [15] | [16] | [17] | [18]
active: [11] 26.3 µM

CCCCOCCOCCOC(=O)CCCCC(=O)OCCOCCOCCCC
active: [11] 26.9 µM
not listed: [20]
inactive: all other assays above

CS(C)(=O)=O
active: [11] 4.43 µM
not listed: [13] | [19]
inactive: all other assays above

CNC(=S)NC
active: [11] 24.9 µM
not listed: [19] | [20]
inactive: all other assays above

C=CC(F)(F)C(F)(F)C(F)(F)C(F)(F)C(F)(F)C(F)(F)C(F)(F)C(F)(F)F
not listed: [20]
inactive: all other assays above

NC(=O)C(F)(F)C(F)(F)C(F)(F)C(F)(F)F
not listed: [19] | [20]
inactive: all other assays above

C=C(C)C(=O)OCC(F)(F)C(F)(F)C(F)(F)F
not listed: [20]
inactive: all other assays above

[Co]
active: [11] 13.8 µM
not listed: [13] | [19]
inactive: all other assays above

O=C(O)C(F)(F)C(F)(F)OC(F)(F)F
not listed: [20]
inactive: all other assays above
